TRAIL sens C8 = caspase-8 TRAIL sensitization; NB7+C8 cells + TRAIL, ATPlite viability luminescence; inhibition (viability loss, TRAIL sensitization), % at 10 µM; 1% of 360,000 active;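 active means compounds causing at least 50% loss of cell viability in the single-dose screen, relative to plate controls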
HSP90 inh = inhibitors of HSP90 luciferase refolding in rabbit reticulocyte lysate; 0.91% of 290,000 active; inhibition, % at 5.6 µM; AID 1789; luciferase refolding luminescence, 3 h;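 active means inhibition above the screen-wide mean plus 3 SD, computed separately per campaign, cut at about 16% in these data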;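 further: inhibitors lower the luminescence because luciferase stays unfolded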
aSyn 5UTR inh = MLPCN primary screen, SNCA 5' untranslated region | alpha-synuclein 5'UTR reporter, inhibitor activity | inhibition, % (tested at 7.5 µM) | 0.82% of 300,000 active | AID 1813; in the data active means inhibition above about 60%;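 further: H4 neuroglioblastoma cells stably carrying SNCA 5'UTR luciferase fusion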
HIF-2a block = blocks HIF-2a reporter activity; 786-0 RCC cells HIF-2a reporter, luciferase luminescence, overnight; 0.72% of 360,000 active; inhibition, % at 18.8 µM;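 active means inhibition of the luminescence signal of 40% or more relative to plate controls, in a single-dose primary screen at 18.75 µM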
TWEAK-Fn14 inh = blocks TWEAK-Fn14 interaction in a reporter cell assay; 2% of 360,000 active; AID 1159606; inhibition, % at 10 µM; TWEAK-stimulated Fn14 reporter cells, luciferase luminescence, 8 h; in the data active means inhibition above about 50%
TROY NFkB inh = inhibitors of TROY-dependent NF-kB signaling. Q293 LMP1-TROYcd NF-kB luciferase reporter, 4 h. inhibition, % at 10 µM. 0.98% of 360,000 active;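 active means compounds whose plate-normalised and pattern-corrected inhibition of the luciferase reporter signal at the single screening dose is 50% or more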
HSP90 confirm = confirmation of HSP90 inhibitors; shares compounds with HSP90 inh; rabbit reticulocyte lysate, luciferase refolding luminescence, 3 h; inhibition, % at 5.9 µM; 64% of 2,300 active; in the data active means inhibition above about 18%
FLuc counter = firefly luciferase inhibition, HSP90 counter-screen; shares compounds with HSP90 inh; purified native firefly luciferase, luminescence; inhibition, % at 5.9 µM; 48% of 2,300 active;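 active means inhibition above the mean inhibition of all tested sample wells plus 3 SD, cut at about 10% in these data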
Target sequence (P08659 whole entry, looked up): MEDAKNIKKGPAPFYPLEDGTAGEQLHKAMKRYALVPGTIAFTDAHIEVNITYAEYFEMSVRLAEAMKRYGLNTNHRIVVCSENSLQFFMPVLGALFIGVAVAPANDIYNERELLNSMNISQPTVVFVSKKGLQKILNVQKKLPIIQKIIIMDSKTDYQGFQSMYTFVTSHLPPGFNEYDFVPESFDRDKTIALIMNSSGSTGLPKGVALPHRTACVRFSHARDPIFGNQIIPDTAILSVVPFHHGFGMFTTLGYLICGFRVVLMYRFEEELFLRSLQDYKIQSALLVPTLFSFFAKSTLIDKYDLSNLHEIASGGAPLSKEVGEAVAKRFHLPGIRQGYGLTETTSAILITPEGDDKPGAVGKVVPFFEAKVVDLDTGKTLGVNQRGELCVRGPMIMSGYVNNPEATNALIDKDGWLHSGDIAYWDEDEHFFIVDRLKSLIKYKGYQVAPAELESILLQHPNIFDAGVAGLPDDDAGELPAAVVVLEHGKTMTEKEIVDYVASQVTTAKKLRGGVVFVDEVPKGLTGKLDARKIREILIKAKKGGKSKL
Hits are given with their value. Hits are enriched below; roughly 3.9% of the tested compounds scored in any of these assays.

What do the screens show for `COc1ccccc1/C=N\N=C(\N)c1ccccn1`?
TRAIL sens C8: inactive; HSP90 inh: 25; aSyn 5UTR inh: inactive; HIF-2a block: inactive; TWEAK-Fn14 inh: inactive; TROY NFkB inh: inactive; HSP90 confirm: inactive; FLuc counter: inactive

What do the screens show for `CCCCOc1ccc(-c2cc(C(=O)NNC(=S)NCC)c3ccccc3n2)cc1`?
TRAIL sens C8: 87; HSP90 inh: 30; aSyn 5UTR inh: inactive; HIF-2a block: inactive; TWEAK-Fn14 inh: inactive; TROY NFkB inh: inactive; HSP90 confirm: 52; FLuc counter: inactive

Results for CCOc1ccc(-c2ccc(SCC)nn2)cc1 ?
TRAIL sens C8: 72.8; HSP90 inh: 17.5; HIF-2a block: inactive; TWEAK-Fn14 inh: 63.6; TROY NFkB inh: inactive; HSP90 confirm: 55.5; FLuc counter: 38.9

How did CC(OC(=O)Cc1n[nH]c(=O)c2ccccc12)C(=O)N(C)c1ccccc1 (stereo not drawn) do in these assays?
TRAIL sens C8: inactive; HIF-2a block: inactive; TWEAK-Fn14 inh: inactive; TROY NFkB inh: inactive

What do the screens show for `C=CCN=C1NN=C(c2ccc3c(c2)OCCO3)CS1`?
TRAIL sens C8: inactive; HSP90 inh: 47; aSyn 5UTR inh: inactive; HIF-2a block: inactive; TWEAK-Fn14 inh: 67; TROY NFkB inh: 69; HSP90 confirm: 83; FLuc counter: 79

What do the screens show for `CC(=O)Nc1sc(C)c(C)c1C(=O)OCC(=O)N(CCC#N)c1cc(C)cc(C)c1`?
TRAIL sens C8: inactive; HIF-2a block: inactive; TWEAK-Fn14 inh: inactive; TROY NFkB inh: inactive

What do the screens show for `O=C(CSc1nc2ccc(NC(=O)c3ccccc3C(=O)O)cc2s1)Nc1ccc(F)c([N+](=O)[O-])c1`?
TRAIL sens C8: inactive; HSP90 inh: inactive; aSyn 5UTR inh: inactive; HIF-2a block: inactive; TWEAK-Fn14 inh: inactive; TROY NFkB inh: inactive

How did O=C1C(c2c(O)[nH]c3ccccc23)=Nc2ccccc21 do in these assays?
TRAIL sens C8: inactive; HSP90 inh: inactive; aSyn 5UTR inh: inactive; HIF-2a block: inactive; TWEAK-Fn14 inh: inactive; TROY NFkB inh: inactive

How did CC(Sc1ncnc2c1cnn2-c1ccccc1)C(=O)NCC1CCCO1 (stereo not drawn) do in these assays?
TRAIL sens C8: inactive; HSP90 inh: inactive; aSyn 5UTR inh: inactive; HIF-2a block: inactive; TWEAK-Fn14 inh: inactive; TROY NFkB inh: inactive

How did NNC(=S)NC1CC2CC1C1C=CCC21 (stereo not drawn) do in these assays?
TRAIL sens C8: inactive; HSP90 inh: 24.8; aSyn 5UTR inh: inactive; HIF-2a block: inactive; TWEAK-Fn14 inh: 77.5; TROY NFkB inh: 70.0; HSP90 confirm: inactive; FLuc counter: inactive

What do the screens show for `Cn1ccnc1SCc1cn2cc(Br)ccc2n1`?
TRAIL sens C8: inactive; HSP90 inh: 18; aSyn 5UTR inh: inactive; HIF-2a block: inactive; TWEAK-Fn14 inh: inactive; TROY NFkB inh: inactive; HSP90 confirm: 40; FLuc counter: 34

Results for c1coc(CNc2nc(-c3cccs3)cs2)c1 ?
TRAIL sens C8: inactive; HSP90 inh: 17.6; aSyn 5UTR inh: 107.4; HIF-2a block: inactive; TWEAK-Fn14 inh: inactive; TROY NFkB inh: inactive; HSP90 confirm: inactive; FLuc counter: inactive

Results for COc1cc2cc(C(=O)N3CCOCC3)cc(-c3ccc(C)cc3)c2cc1OC ?
TRAIL sens C8: inactive; HSP90 inh: 50.1; aSyn 5UTR inh: inactive; HIF-2a block: inactive; TWEAK-Fn14 inh: inactive; TROY NFkB inh: inactive; HSP90 confirm: inactive; FLuc counter: inactive

How did Cc1ccc2c(c1)N(CC(=O)Nc1ccccc1F)C(=O)CO2 do in these assays?
TRAIL sens C8: inactive; HSP90 inh: 22; aSyn 5UTR inh: inactive; HIF-2a block: inactive; TWEAK-Fn14 inh: inactive; TROY NFkB inh: inactive; HSP90 confirm: inactive; FLuc counter: inactive

What do the screens show for `COc1cc(/C=N/O)ccc1OCc1ccc(Cl)cc1`?
HSP90 inh: inactive; aSyn 5UTR inh: inactive

What do the screens show for `Cc1ccc(NC(=O)CCN2CCN(CCO)CC2)cc1`?
TRAIL sens C8: inactive; HIF-2a block: inactive; TWEAK-Fn14 inh: inactive; TROY NFkB inh: inactive

Results for CCC(C)C(NC(=O)c1ccccc1)C(=O)Nc1ccc(S(=O)(=O)Nc2cc(C)nc(C)n2)cc1 (stereo not drawn) ?
TRAIL sens C8: inactive; HIF-2a block: inactive; TWEAK-Fn14 inh: inactive; TROY NFkB inh: inactive

Results for COc1ccc(/C=C2/C(=O)N(c3ccccc3)N=C2C)cc1 ?
TRAIL sens C8: inactive; aSyn 5UTR inh: inconclusive; HIF-2a block: inactive; TWEAK-Fn14 inh: inactive; TROY NFkB inh: inactive

How did Cc1cccn2c(=O)c3cc(S(=O)(=O)c4ccccc4)c(=N)n(Cc4ccco4)c3nc12 do in these assays?
TRAIL sens C8: inactive; HSP90 inh: inactive; aSyn 5UTR inh: inactive; HIF-2a block: inactive; TWEAK-Fn14 inh: inactive; TROY NFkB inh: inactive

What do the screens show for `COc1ccc(-c2csc(-c3cccs3)n2)c(OC)c1`?
TRAIL sens C8: inactive; HSP90 inh: inactive; aSyn 5UTR inh: inactive; HIF-2a block: inactive; TWEAK-Fn14 inh: inactive; TROY NFkB inh: inactive

How did CN(C)c1ccc(C(=S)Nc2ccccc2)cc1 do in these assays?
TRAIL sens C8: inactive; HSP90 inh: 57; aSyn 5UTR inh: inactive; HIF-2a block: inactive; TWEAK-Fn14 inh: 95; TROY NFkB inh: 82; HSP90 confirm: 65; FLuc counter: inactive

Results for O=C(c1cc(-c2ccc(Cl)cc2Cl)on1)N1CCCCCC1 ?
TRAIL sens C8: inactive; HSP90 inh: 18.8; aSyn 5UTR inh: inactive; HIF-2a block: inactive; TWEAK-Fn14 inh: inactive; TROY NFkB inh: inactive; HSP90 confirm: 34.0; FLuc counter: 18.4

Results for O=C(NCCCN1CCCC1=O)c1cc(-c2ccc3c(c2)OCO3)nc2ccccc12 ?
TRAIL sens C8: inactive; HSP90 inh: inactive; aSyn 5UTR inh: inactive; HIF-2a block: inactive; TWEAK-Fn14 inh: inactive; TROY NFkB inh: inactive

What do the screens show for `Cc1cc(C2=NNC(=Nc3ccccc3)SC2)c(C)n1C`?
TRAIL sens C8: inactive; HSP90 inh: inactive; aSyn 5UTR inh: inactive; HIF-2a block: inactive; TWEAK-Fn14 inh: inactive; TROY NFkB inh: inactive

Results for C/C(=N\Nc1ccc(C(=O)O)cc1)c1ccc2c(c1)Nc1ccccc1S2 ?
TRAIL sens C8: inactive; HSP90 inh: 24.2; aSyn 5UTR inh: inactive; HIF-2a block: inactive; TWEAK-Fn14 inh: inactive; TROY NFkB inh: inactive; HSP90 confirm: 28.3; FLuc counter: inactive

How did CCn1c(C)cc(/C=C2/NC(=O)N(c3ccccc3)C2=O)c1C do in these assays?
TRAIL sens C8: inactive; HSP90 inh: 30.9; aSyn 5UTR inh: inactive; HIF-2a block: inactive; TWEAK-Fn14 inh: 73.7; TROY NFkB inh: 74.5; HSP90 confirm: inactive; FLuc counter: inactive

How did Cc1ccccc1C(=O)N1CCC(C(=O)NC2CCCCCC2)CC1 do in these assays?
TRAIL sens C8: inactive; HSP90 inh: 20; aSyn 5UTR inh: inactive; HIF-2a block: inactive; TWEAK-Fn14 inh: inactive; TROY NFkB inh: inactive; HSP90 confirm: inactive; FLuc counter: inactive

High-throughput results from PubChem.
